Reference: PubChem BioAssay (Tox21)
Several values for one entry are separate records, joined by “and”; a condition that tells them apart may be missing. Equal entries are not always repeated. Results filed as inconclusive are left out. A structure can be active in one record and inactive in another. Activity calls are given as the source filed them. Unless noted, the call rests on the fitted dose curve; in most records, active means well fitted curve in the direction sought with a large enough effect in the repeat runs; inconclusive means weak or mixed curves; inactive means no such curve, though single readings can be large; an effect the other way counts as inactive or inconclusive.

Legend:
[1] = qHTS assay to identify small molecule antagonists of the androgen receptor (AR) signaling pathway using the MDA cell line in the presence of 0.5 nM R1881 - cell viability counter screen (AID 1259242); further: nearly all actives have a fitted effect of over 45% in size; further: potency means the concentration at half of the fitted maximal effect
How it was run: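 qHTS format. MDA-kb2 (MMTV-luc, AR/GR responsive) + cpd + 0.5 nM R1881 final, 16 hr 37C/0% CO2 → CellTiter-Fluor 30 min → fluorescence intensity.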

[2] = molecular target: Estrogen receptor (Homo sapiens) (UniProt P03372); assay: qHTS assay to identify small molecule antagonists of the estrogen receptor alpha (ER-alpha) signaling pathway using the BG1 cell line in the presence of 0.1 nM 17-beta-estradiol (AID 1259244); further: nearly all actives have a fitted effect of over 50% in size; further: potency means the concentration at half of the fitted maximal effect
Sequence of Estrogen receptor (Homo sapiens) (P03372 whole entry, looked up): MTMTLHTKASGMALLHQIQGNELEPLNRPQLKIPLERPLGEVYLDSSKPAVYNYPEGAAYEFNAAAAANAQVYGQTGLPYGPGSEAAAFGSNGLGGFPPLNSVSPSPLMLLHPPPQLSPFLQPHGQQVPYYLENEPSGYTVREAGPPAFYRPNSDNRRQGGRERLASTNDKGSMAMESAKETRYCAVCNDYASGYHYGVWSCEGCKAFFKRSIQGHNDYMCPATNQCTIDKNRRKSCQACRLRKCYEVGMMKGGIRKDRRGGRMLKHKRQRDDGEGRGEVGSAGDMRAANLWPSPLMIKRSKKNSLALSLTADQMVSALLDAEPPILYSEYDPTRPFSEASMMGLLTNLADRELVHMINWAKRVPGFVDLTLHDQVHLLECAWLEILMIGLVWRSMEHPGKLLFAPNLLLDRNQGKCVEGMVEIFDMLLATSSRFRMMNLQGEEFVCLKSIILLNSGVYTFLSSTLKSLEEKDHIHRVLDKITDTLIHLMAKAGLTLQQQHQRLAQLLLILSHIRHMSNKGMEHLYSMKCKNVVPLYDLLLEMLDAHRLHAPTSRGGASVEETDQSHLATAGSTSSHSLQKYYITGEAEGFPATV
How it was run: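 Reporter is a stably transfected luciferase under four estrogen responsive elements in VM7Luc4E2 cells expressing native full-length ER-alpha; inhibition of 0.1 nM (final) 17beta-estradiol-driven signal over 22 h is read by luminescence.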

[3] = qHTS assay to identify small molecule phospholipidosis (PLD) inducers (AID 1259344; active means well fitted curve in the direction sought with a large enough effect; an effect the other way counts as inactive or inconclusive)
How it was run: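 Phospholipid accumulation was scored by imaging: fixed, Hoechst-counterstained HepG2 cells stained with LipidTOX Red after 24 h compound exposure at 37 C. Read-outs were pit count and pit intensity per well or per cell, with amiodarone and DMSO controls.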

[4] = qHTS assay to identify small molecule HDAC inhibitors (AID 1259364);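 further: wild-type HCT-116 cells with endogenous class I/II HDAC activity; top concentration of the series differs between compounds; nearly all actives have a fitted effect of over 45% in size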
How it was run: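 Quantitative high-throughput format: overnight-seeded HCT-116 cells got compounds for 2 hr at 37C; HDAC-Glo I/II reagent added, 30 min RT, luminescence measured.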

[5] = qHTS assay to identify small molecule HDAC inhibitors - cell viability counter screen (AID 1259365); further: series mostly up to about 92 µM; nearly all actives have a fitted effect of over 50% in size
How it was run: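 Luminescence from CellTiter-Glo, developed 30min at room temperature, reports viability of wild-type HCT-116 cells treated 2hr with compounds at 37 C and 5% CO2 after overnight plating.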

[6] = qHTS assay to identify small molecule agonists of the sonic hedgehog signaling (Shh) pathway - cell viability counter screen (AID 1259366); further: nearly all actives have a fitted effect of over 50% in size; further: potency means the concentration at half of the fitted maximal effect
How it was run: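 Cytotoxicity counter screen run in the same wells as the Shh reporter assay. NIH/3T3 cells carrying a Gli1 response element–driven luciferase were treated with DMSO-dissolved compounds for 24hr, and live-cell protease activity was measured with CellTiter-Fluor.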

[7] = qHTS assay to identify small molecule antagonists of the sonic hedgehog signaling (Shh) pathway - cell viability counter screen (AID 1259367); further: nearly all actives have a fitted effect of over 55% in size; further: potency means the concentration at half of the fitted maximal effect
How it was run: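 Viability was read by CellTiter-Fluor fluorescence in the same wells, reagent added 23 hr into compound treatment and incubated 1 hr at 37C. The 3T3 Gli1-Luc reporter cells (2,000/well) received conditioned medium after compound and ran 24 hr.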

[8] = qHTS assay to identify small molecule agonists of the sonic hedgehog signaling (Shh) pathway (AID 1259368; calls by dose curve;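 further: NIH/3T3-derived 3T3Gli1-Luc cells carrying a stable Gli1-driven firefly luciferase reporter; series mostly up to about 92 µM; nearly all actives have a fitted effect of over 15% in size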)
How it was run: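 Quantitative high-throughput format using a Gli1-driven firefly luciferase reporter line derived from NIH/3T3 cells. After a 24 hr compound treatment at 37 C and 5% CO2, luminescence reported Gli1 response element activity.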

[9] = qHTS assay to identify small molecule antagonists of the sonic hedgehog signaling (Shh) pathway (AID 1259369; calls by dose curve; further: nearly all actives have a fitted effect of over 45% in size; further: potency means the concentration at half of the fitted maximal effect)
How it was run: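 Stable Gli1-Luc reporter NIH/3T3 clone; quantitative HTS in stimulated mode with conditioned medium. Luminescence measured after 24hr compound treatment at 37 C.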

[10] = qHTS assay to identify small molecule agonists of the androgen receptor (AR) signaling pathway in the presence of an antagonist - cell viability counter screen (AID 1259379); further: nearly all actives have a fitted effect of over 25% in size; further: potency means the concentration at half of the fitted maximal effect
How it was run: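 Nilutamide-containing (3.0uM final) MDA-kb2 cultures, 3,000 cells/well, were treated with compounds across 15 concentrations. After 16 hr at 37C with no CO2, cell viability was determined by CellTiter-Fluor fluorescence in the luciferase assay wells.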

[11] = qHTS assay to identify small molecule antagonists of the estrogen receptor beta (ER-beta) signaling pathway - cell viability counter screen (AID 1259382); further: nearly all actives have a fitted effect of over 55% in size; further: potency means the concentration at half of the fitted maximal effect
How it was run: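 Viability is scored by CellTiter-Glo luminescence (30 min, room temperature) in ER-beta-UAS-bla HEK293T wells already read for reporter fluorescence. Compound exposure lasts 16 hr at 37C alongside 1nM 17-beta-estradiol in charcoal-stripped serum medium.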

[12] = molecular target: Estrogen receptor (Homo sapiens) (UniProt P03372); assay: qHTS assay to identify small molecule agonists of the estrogen receptor alpha (ER-alpha) signaling pathway in the presence of an antagonist (AID 1259383; calls by dose curve; further: nearly all actives have a fitted effect of over 15% in size; further: potency means the concentration at half of the fitted maximal effect; on activation: top concentration of the series differs between compounds)
How it was run: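 Readout was ERE-driven luciferase luminescence in VM7Luc4E2 cells, which express full-length ER-alpha endogenously. Compounds were tested at 15 concentrations for 22hr alongside 10.0nM ICI-182,780 (final concentration).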

[13] = qHTS assay to identify small molecule agonists or antagonists of the thyroid stimulating hormone receptor (TSHR) signaling pathway - wild type cell line counter screen (AID 1259384; calls by dose curve)
How it was run: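 Counter screen in untransfected Hek293: compounds (15-point titration, triplicate) plus phosphodiesterase inhibitor Ro20-1724 added after 18 h plating; 30 min RT. Intracellular cAMP via competitive d2/cryptate immunoassay, 1 h incubation.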

[14] = molecular target: Thyrotropin receptor (Homo sapiens) (UniProt P16473); assay: qHTS assay to identify small molecule antagonists of the thyroid stimulating hormone receptor (TSHR) signaling pathway (AID 1259385; calls by dose curve; further: nearly all actives have a fitted effect of over 20% in size)
Sequence of Thyrotropin receptor (Homo sapiens) (P16473 whole entry, looked up): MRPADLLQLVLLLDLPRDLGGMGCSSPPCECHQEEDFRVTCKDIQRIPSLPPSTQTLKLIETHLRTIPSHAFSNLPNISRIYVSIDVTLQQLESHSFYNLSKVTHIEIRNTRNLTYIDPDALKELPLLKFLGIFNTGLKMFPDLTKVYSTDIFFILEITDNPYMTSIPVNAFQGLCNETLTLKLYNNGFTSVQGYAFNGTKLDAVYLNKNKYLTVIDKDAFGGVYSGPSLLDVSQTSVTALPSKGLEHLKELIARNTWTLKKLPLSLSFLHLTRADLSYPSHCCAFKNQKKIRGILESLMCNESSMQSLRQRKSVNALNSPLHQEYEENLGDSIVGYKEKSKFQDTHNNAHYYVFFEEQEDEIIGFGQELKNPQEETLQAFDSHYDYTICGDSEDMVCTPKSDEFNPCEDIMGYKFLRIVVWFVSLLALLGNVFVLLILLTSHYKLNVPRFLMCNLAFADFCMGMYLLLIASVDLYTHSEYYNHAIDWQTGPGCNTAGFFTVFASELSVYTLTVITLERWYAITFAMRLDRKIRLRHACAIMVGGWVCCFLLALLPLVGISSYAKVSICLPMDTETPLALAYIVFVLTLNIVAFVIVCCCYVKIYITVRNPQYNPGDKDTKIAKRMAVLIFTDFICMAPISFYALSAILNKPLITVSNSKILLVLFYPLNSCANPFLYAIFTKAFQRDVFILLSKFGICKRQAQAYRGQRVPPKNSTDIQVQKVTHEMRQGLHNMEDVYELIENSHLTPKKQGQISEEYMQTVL
How it was run: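 Antagonist mode: compound-treated TSHR-expressing HEK293 cells were stimulated with 1.5 ng/mL TSH (final) in presence of Ro20-1724 for 30 min at RT. HTRF cAMP detection after 1 h; each compound tested at 15 concentrations, triplicate.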

[15] = molecular target: Estrogen receptor beta (Homo sapiens) (UniProt Q92731); assay: qHTS assay to identify small molecule agonists of the estrogen receptor beta (ER-beta) signaling pathway (AID 1259377; active means well fitted activation curve with a large enough effect in the signal ratio in the repeat runs, not every such curve was filed as active; the % refers to the signal ratio; further: potency means the concentration at half of the fitted maximal effect)
Sequence of Estrogen receptor beta (Homo sapiens) (Q92731 whole entry, looked up): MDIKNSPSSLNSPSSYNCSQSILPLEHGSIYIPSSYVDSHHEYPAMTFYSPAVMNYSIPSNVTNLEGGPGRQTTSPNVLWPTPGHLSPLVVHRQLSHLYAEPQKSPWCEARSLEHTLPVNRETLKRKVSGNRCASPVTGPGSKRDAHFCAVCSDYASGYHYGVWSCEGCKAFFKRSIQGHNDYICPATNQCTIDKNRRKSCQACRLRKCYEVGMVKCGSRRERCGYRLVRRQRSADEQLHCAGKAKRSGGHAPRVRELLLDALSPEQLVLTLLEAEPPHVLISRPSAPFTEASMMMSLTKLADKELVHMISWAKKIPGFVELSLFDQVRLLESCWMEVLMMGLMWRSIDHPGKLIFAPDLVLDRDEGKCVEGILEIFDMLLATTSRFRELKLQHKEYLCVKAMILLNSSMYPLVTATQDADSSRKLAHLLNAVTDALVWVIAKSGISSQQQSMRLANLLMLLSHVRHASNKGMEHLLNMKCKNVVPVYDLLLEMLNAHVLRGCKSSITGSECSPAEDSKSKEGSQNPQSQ
How it was run: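 HEK293T ER-beta-UAS-bla; 2% charcoal-stripped FBS; cells pre-incubated 6 hr, compound 16 hr, 37C/5% CO2; LiveBLAzer B/G FRET substrate 2 h RT; fluorescence intensity read.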

[16] = qHTS assay to identify small molecule agonists of the estrogen receptor alpha (ER-alpha) signaling pathway in the presence of an antagonist - cell viability counter screen (AID 1259386);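 further: series mostly up to about 92 µM; cells exposed to compounds for 22 h at 37 °C before the viability read; nearly all actives have a fitted effect of over 30% in size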
How it was run: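 In this counter screen, compound effects on VM7Luc4E2 viability were tested in the presence of the antagonist ICI-182,780 at 10.0nM final. Compounds were dosed at 15 concentrations, exposure lasted 22hr, and the CellTiter-Fluor signal was read.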

[17] = molecular target: Estrogen receptor beta (Homo sapiens) (UniProt Q92731); assay: qHTS assay to identify small molecule antagonists of the estrogen receptor beta (ER-beta) signaling pathway (AID 1259378; active means well fitted inhibition curve with a large enough effect in the signal ratio in the repeat runs, not every such curve was filed as active; the % refers to the signal ratio)
How it was run: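 Antagonist mode: compounds added to beta-lactamase reporter HEK293T ER-beta-UAS cells stimulated with E2 (1nM final), 16 hr at 37C. LiveBLAzer B/G FRET substrate, 2 hours room temperature, fluorescence read-out.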

[18] = qHTS assay to identify small molecule agonists of the estrogen receptor beta (ER-beta) signaling pathway - cell viability counter screen (AID 1259380); further: nearly all actives have a fitted effect of over 30% in size; further: potency means the concentration at half of the fitted maximal effect
How it was run: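 Steps: plate ER-beta-UAS-bla HEK293T cells, rest 6 hr; add compounds in DMSO; incubate 16 hr at 37C, 5% CO2; add FRET substrate 2 hr; add CellTiter-Glo, wait 30 min at room temperature; read luminescence.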

[19] = molecular target: Androgen receptor (Homo sapiens) (UniProt P10275); assay: qHTS assay to identify small molecule agonists of the androgen receptor (AR) signaling pathway in the presence of an antagonist (AID 1259381; calls by dose curve; further: nearly all actives have a fitted effect of over 15% in size)
Sequence of Androgen receptor (Homo sapiens) (P10275 whole entry, looked up): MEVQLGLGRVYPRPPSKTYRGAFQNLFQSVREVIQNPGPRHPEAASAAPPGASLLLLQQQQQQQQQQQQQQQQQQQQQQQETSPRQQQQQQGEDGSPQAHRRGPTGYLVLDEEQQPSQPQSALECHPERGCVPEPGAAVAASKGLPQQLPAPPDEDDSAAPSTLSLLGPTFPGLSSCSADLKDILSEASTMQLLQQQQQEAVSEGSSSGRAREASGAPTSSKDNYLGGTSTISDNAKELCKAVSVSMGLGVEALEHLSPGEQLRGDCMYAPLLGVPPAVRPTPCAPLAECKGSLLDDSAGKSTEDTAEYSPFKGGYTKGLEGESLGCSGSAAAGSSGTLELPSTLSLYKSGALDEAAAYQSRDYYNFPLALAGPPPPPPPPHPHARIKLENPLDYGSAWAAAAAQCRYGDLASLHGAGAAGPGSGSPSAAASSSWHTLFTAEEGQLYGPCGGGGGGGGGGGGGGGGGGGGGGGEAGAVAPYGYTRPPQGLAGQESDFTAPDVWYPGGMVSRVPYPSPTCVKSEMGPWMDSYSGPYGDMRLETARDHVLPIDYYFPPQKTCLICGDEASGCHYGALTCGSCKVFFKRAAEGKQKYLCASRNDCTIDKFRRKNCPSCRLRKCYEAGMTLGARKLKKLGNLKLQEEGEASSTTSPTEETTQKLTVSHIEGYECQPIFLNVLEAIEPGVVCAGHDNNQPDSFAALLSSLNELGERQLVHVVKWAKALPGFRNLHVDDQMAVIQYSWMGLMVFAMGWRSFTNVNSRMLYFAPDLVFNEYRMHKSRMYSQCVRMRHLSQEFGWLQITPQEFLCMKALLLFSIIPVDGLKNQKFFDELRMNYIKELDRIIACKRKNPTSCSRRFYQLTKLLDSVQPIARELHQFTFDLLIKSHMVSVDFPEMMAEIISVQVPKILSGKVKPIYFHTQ
How it was run: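 Reporter-gene luminescence from MDA-kb2 cells exposed 16hr at 37C (0% CO2) to 15-point compound titrations with 3.0uM final nilutamide as AR antagonist.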
On the % scale 0 is the no-effect control and ±100 the full control effect.

Cc1cc(C(C)(C)C)cc(C)c1CC1=NCCN1
inactive: Potency [1] | Potency [2] | Potency [3] | Potency [4] | Potency [5] | Potency [6] | Potency [7] | Potency [8] | Potency [9] | Potency [10] | Potency [11] | Potency [12] | outcome [13] | Potency [14]

CN1CCCCC1CCN1c2ccccc2Sc2ccc(S(C)=O)cc21 (centres undefined)
inactive: Potency [1] | Potency [2] | Potency [3] | Potency [4] | Potency [5] | Potency [8] | Potency [15] | outcome [13] | Potency [16]
active: Potency [9] 2.66 µM

O[C@@H]([C@H](O)[C@H](O)CBr)[C@H](O)CBr
inactive: Potency [1] | Potency [2] | Potency [3] | Potency [4] | Potency [5] | Potency [6] | Potency [7] | Potency [8] | Potency [9] | Potency [15] | Potency [17] | Potency [10] | Potency [18] | Potency [11] | Potency [12] | outcome [13] | Potency [16]

C=C(CC)C(=O)c1ccc(OCC(=O)O)c(Cl)c1Cl
60.7 µM (active) and inactive: Potency [6] | Potency [7]
active: Potency [10] 60.7 µM | Potency [18] 48.2 µM | Potency [11] 60.7 µM
inactive: Potency [1] | Potency [2] | Potency [3] | Potency [4] | Potency [5] | Potency [8] | Potency [14] | Potency [16]

CCOC(=O)NNc1ccc(N(CC)CC(C)O)nn1 (centres undefined)
inactive: Potency [1] | Potency [2] | PLD induction [3] -4.24% [at 7.66 µM] | Potency [4] | Potency [5] | Potency [6] | Potency [7] | Potency [8] | Potency [9] | Potency [15] | Potency [17] | Potency [10] | Potency [18] | Potency [11] | Potency [12] | outcome [13] | Potency [14] | Potency [16]

CCC(CC)(CC(=O)Nc1cccc(/C=C/c2nc(C3CCC3)cs2)c1)C(=O)O
inactive: Potency [1] | Potency [2] | Potency [3] | Potency [4] | Potency [5] | Potency [6] | Potency [7] | Potency [8] | Potency [9] | Potency [10] | Potency [16]
active: Potency [18] 7.5 µM

COC(C)=O
inactive: Potency [1] | Potency [2] | Potency [3] | Potency [4] | Potency [5] | Potency [6] | Potency [7] | Potency [8] | Potency [9] | Potency [15] | Potency [17] | Potency [10] | Potency [18] | Potency [11] | Potency [12] | Potency [16]

O=C1CCc2cc(OCCCCc3nnnn3C3CCCCC3)ccc2N1
inactive: Potency [1] | Potency [3] | Potency [4] | Potency [5] | Potency [6] | Potency [7] | Potency [8] | Potency [15] | Potency [10] | Potency [18] | Potency [11] | Potency [12] | Potency [14]
active: Potency [2] 21.1 µM | Potency [9] 10.6 µM

CCCCCCCCCCC[C@@H](C[C@@H]1OC(=O)[C@H]1CCCCCC)OC(=O)[C@H](CC(C)C)NC=O
inactive: Potency [1] | Potency [2] | Potency [3] | Potency [4] | Potency [5] | Potency [6] | Potency [7] | Potency [8] | Potency [10] | Potency [11] | Potency [12] | outcome [13] | Potency [14]

CCOC(=O)Cn1cccc1-c1nc(-c2ccc(OC)cc2)c(-c2ccc(OC)cc2)s1
inactive: Potency [1] | Potency [2] | Potency [3] | Potency [4] | Potency [5] | Potency [6] | Potency [7] | Potency [8] | Potency [9] | Potency [10] | outcome [19] | Potency [11] | Potency [12] | Potency [16]

CCCCCCCC/C=C\CCCCCCCCN
inactive: Potency [1] | Potency [2] | Potency [3] | Potency [4] | Potency [5] | Potency [6] | Potency [7] | Potency [8] | Potency [9] | Potency [15] | Potency [10] | Potency [11] | Potency [12] | outcome [13] | Potency [14]

C#C[C@]1(O)CC[C@H]2[C@@H]3[C@H](C)CC4=C(CCC(=O)C4)[C@H]3CC[C@@]21C
inactive: Potency [1] | Potency [2] | Potency [3] | Potency [4] | Potency [5] | Potency [6] | Potency [7] | Potency [8] | Potency [10] | Potency [18] | Potency [11]
active: Potency [9] 29.8 µM | Potency [15] 0.188 µM | Potency [12] 0.0841 µM

O=C(O)c1cc(=O)c2ccccc2o1
inactive: Potency [1] | Potency [2] | Potency [3] | Potency [4] | Potency [5] | Potency [7] | Potency [8] | Potency [9] | Potency [15] | Potency [17] | Potency [10] | Potency [18] | Potency [11] | Potency [12] | outcome [13] | Potency [14] | Potency [16]

CC(C(=O)O)c1ccc2c(c1)[nH]c1ccc(Cl)cc12 (centres undefined)
inactive: Potency [1] | Potency [2] | Potency [3] | Potency [5] | Potency [6] | Potency [7] | Potency [8] | Potency [9] | Potency [15] | Potency [17] | Potency [10] | Potency [11] | Potency [12] | outcome [13] | Potency [14] | Potency [16]

CCCCCCCCCCCCCC[N+](C)(C)Cc1ccccc1
active: Potency [1] 49.3 µM | Potency [2] 27.7 µM and 15.8 mM | Potency [6] 24.7 µM | Potency [9] 349 nM and 422 nM | Potency [10] 43.9 µM and 29.8 µM and 14.1 mM | Potency [18] 27.7 µM and 10.6 µM and 11.2 mM | Potency [11] 19.6 µM and 9.44 µM and 10 mM
27.7 µM (active) and inactive: Potency [7]
inactive: Potency [3] | Potency [4] | Potency [5] | Potency [8] | Potency [12] | outcome [13] | Potency [14]
